In PubChem BioAssay AID602141 (Sanford-Burnham Center for Chemical Genomics, 2011) one finds activity change (cytotoxicity) data, which are given here for 54 molecules.

Each structure is given as a SMILES string. Screen size: about 360,000 compounds; about 1,300 (0.36%) were called active. This excerpt belongs to a sample that is enriched for actives. A number with no mark means an inactive call.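 The calls were made as follows: active = corrected activity change at or below -50% at 5 µM; inactive = the rest.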

The nature of this test: cytotoxicity in KKLEB CF airway cells, primary screen, cytotoxicity control for CF NF-kB inhibitor project, cell-based, uHTS, fluorescence assay plates (AID 602141). As to conditions: KKLEB CF airway cells viability, ATPlite luminescence, overnight; at 5 µM; stronger effect = lower value; cells stimulated with P. aeruginosa culture filtrate.
As to `Cc1ccnc(SCC(=O)Nc2cccc(S(=O)(=O)N3CCOCC3)c2)n1`, the activity change (cytotoxicity) was 7.3%.

For `COc1cc(SC)ccc1C(=O)Nc1nc(C)cs1`, the activity change (cytotoxicity) is -88.8% (active).

On to `CN(CC(=O)NCC(c1ccccc1)N1CCCC1)S(=O)(=O)c1ccc(Cl)cc1` (centres undefined), for which the activity change (cytotoxicity) was 16%. Turning to `Cn1c(SCC(=O)Nc2ccc(Br)cc2F)nnc1-c1ccco1`, the activity change (cytotoxicity) was -9.6%. For `COc1c(C=O)c(CCN(C)C(=O)c2ccc(F)cc2)cc2c1OCO2` the value was -9%; for `C=CCOc1nc2c(c(=O)n(C)c(=O)n2C)n1Cc1ccc(Cl)cc1Cl`, 9.5%. Regarding `CCNC(=O)CC1C(=O)N(c2ccc(F)cc2)C(=O)N1CCc1sccc1C` (centres undefined), the activity change (cytotoxicity) is 15.4%. As for `CS(=O)(=O)N(CC(=O)N/N=C/c1ccccn1)c1ccc(Oc2ccccc2)cc1`, the figure is 1.8%; as for `Cc1c(NC(=O)Nc2cccc([N+](=O)[O-])c2)c(=O)n(-c2ccccc2)n1C`, 0%. As for `CS/C(=C\[N+](=O)[O-])Nc1ccc(C)cc1`, the figure is -4.4%; as for `O=C(CC(O)(C(F)(F)F)C(F)(F)F)Nc1ccc(Cl)c(Cl)c1`, -59% (active).

In the case of `CCn1cc(NC(=O)Nc2ccc(OC)c(OC)c2)c(C(N)=O)n1`, the activity change (cytotoxicity) was -3.5%. As for `O=C(CCl)N(Cc1cccc([N+](=O)[O-])c1)c1cccc(Cl)c1`, the figure is -96.2% (active); as for `Oc1cccc2ccc(/C=C/c3ccc(Br)s3)nc12`, -93.8% (active). For `COc1ccc(C(C(=O)NC2CCCCC2)N(C(=O)CCl)c2ccccc2Cl)cc1` (centres undefined) the value was 4.1%. For `COc1ccc(-c2cc(C(F)(F)F)nc(S(C)(=O)=O)n2)cc1OC` the value was -78.4% (active); for `O=C(NCC(=O)N1CCN(c2ccccc2F)CC1)c1cccs1`, 10.7%.

`O=C(Nc1nc(-c2ccncc2)cs1)C1COc2ccccc2O1` (centres undefined): the activity change (cytotoxicity) was -70.7% (active).

As to `CCOc1ccc(NC(=O)COC(=O)C2CCC(=O)N2)c([N+](=O)[O-])c1` (centres undefined), the activity change (cytotoxicity) was -7.5%. As for `O=C(CCl)Nc1ccc(Sc2ccc(NC(=O)CCl)cc2)cc1`, the figure is -68.5% (active); as for `Cc1ccc(C(NC(=O)C2CCN(CCOc3ccc(Cl)cc3Cl)CC2)c2ccccn2)cc1` (centres undefined), -0.6%. As for `N#CC(=C1SC=CS1)c1nc(-c2ccccc2)cs1`, the figure is 9.6%.

Regarding `CCN(CC(=O)Nc1ccccc1C(F)(F)F)C(=O)C1CCN(C(=O)Nc2ccccc2)CC1`, the activity change (cytotoxicity) is -2.1%. For `COc1cccc(NC(=S)N(Cc2ccc(C)cc2)Cc2ccccn2)c1` the value was 2.6%. As for `Cc1ccccc1C(CC(=O)c1cccs1)C(C#N)C#N` (centres undefined), the figure is -51.2% (active). For `Cc1noc(C)c1C(=O)OC(C)C(=O)Nc1ccc2c(c1)OCO2` (centres undefined) the value was 1.3%; for `O=C(C=CC(=O)Nc1ccc(F)cc1F)Nc1ccc(F)cc1F`, -11%; for `Cc1cccc(CS(=O)(=O)c2ncc(Cl)c(C(=O)Nc3ccc(F)cc3)n2)c1`, -15.9%.

For the molecule `CC1(C(=O)O)CCC(C(=O)Nc2ccc(Cl)c(Cl)c2)C1(C)C` (centres undefined), the activity change (cytotoxicity) was 3.1%. As for `CC(C)OC(=O)c1ccc(NCc2cc(O)ccc2O)cc1Cl`, the figure is -51.3% (active); as for `COc1ccc([C@H]2CC(=O)C=C(/C=C/c3ccccc3)C2)cc1`, 9.7%; as for `CC(C)(C)c1nc2ccccc2c(=O)n1N1C(=O)c2ccccc2C1=O`, -12.6%. Regarding `CN(C)/C=C(/C(=O)c1ccc(Cl)c(Cl)c1)c1nnnn1-c1ccccc1`, the activity change (cytotoxicity) is 7.2%. For `CCc1nc2ccc(C(=O)N3CCC(O)(Cc4ccccc4)CC3)cn2c1N(C)C(=O)Cc1ccccc1` the value was -15.5%. With `O=C(CCN1C(=O)[C@@H]2Cc3ccccc3CN2C1=O)NCc1ccccc1`, the activity change (cytotoxicity) was -2.4%. As for `C/C(=N\NC(=O)c1cc2c(s1)CCC(C)C2)c1cccnc1` (centres undefined), the figure is 8.5%; as for `N#CCCN(C(=O)Nc1ccc(Cl)c(Cl)c1)C1CCCCC1`, 11.3%.

As for `O=C(c1ccc2c(c1)OCO2)N1CCNc2ccccc2C1`, the activity change (cytotoxicity) was 4.7%. As for `Nc1c(-c2cccc(Cl)c2)cnn1-c1cccc([N+](=O)[O-])c1`, the figure is 4.3%; as for `CC(=O)OC(C)C[N+](C)(C)C` (centres undefined), 3.7%. As for `COc1ccccc1CNC(=O)COC(=O)c1sc(C)nc1C`, the figure is 5.6%; as for `c1ccc(CSc2ncnc3c2sc2nc(N4CCOCC4)c4c(c23)CCCC4)cc1`, -51% (active). For `CC(C)c1ccc(/C=C2\NC(=O)NC2=O)cc1` the value was 11.8%; for `CC[C@]12c3[nH]c4cc(CCC(=O)N(C)C)ccc4c3CCN1C(=O)[C@@H](CC(=O)NCCCn1ccnc1)C[C@@H]2C(=O)N1CCN(C(=O)C2CC2)CC1`, 0.6%; for `O=C(NC1=CC(=O)c2ccccc2C1=O)c1ccccc1`, -97.9% (active). As to `COc1cccc(NCCC(=O)c2cccc([N+](=O)[O-])c2)c1`, the activity change (cytotoxicity) is 1.2%. For `Cn1c(-c2ccco2)nc2cc3ccccc3cc21` the value was -57.4% (active). `Cc1ccc(CC(=O)Nc2ccc(OC(F)F)c(Cl)c2)cc1C`: the activity change (cytotoxicity) is 5.1%. Take `COc1ccc(C(CCN(Cc2ccc(OC)c(OC)c2)C(=O)CCl)c2ccccc2)cc1` (centres undefined): the activity change (cytotoxicity) was -76.9% (active). As for `O=C(COC(=O)c1cccc(Br)c1)Nc1cccc2c1C(=O)c1ccccc1C2=O`, the figure is -17.2%; as for `Cc1cc(C)cc(NC(=O)N(C)Cc2ccccc2)c1`, 1.9%; as for `CO[C@@H]1[C@@H](OC(N)=O)[C@@H](O)C(Oc2ccc3c(O)c(NC(=O)c4ccc(O)c(CC=C(C)C)c4)c(=O)oc3c2C)OC1(C)C` (some centres undefined), 44.1%.

As for `O=C(COC(=O)/C(=C/c1cccs1)c1cccs1)NCc1ccccc1Cl`, the activity change (cytotoxicity) is 4.5%. For `CC1=CCC2C(=O)N(c3cccc(C(=O)NC(C)c4ccccc4)c3)C(=O)C2C1` (centres undefined) the value was -1.1%.
